Drawing on ChEMBL document CHEMBL2218924, “A broad activity screen in support of a chemogenomic map for kinase signalling research and drug discovery” (Biochem J, 2013), this text covers residual activity for 27 molecules.

The term residual activity denotes the signal under treatment as a percentage of the control signal.

Structures are written as SMILES.

Tyrosine-protein kinase Lck (Homo sapiens), sequence (P06239 2-509 limits assumed): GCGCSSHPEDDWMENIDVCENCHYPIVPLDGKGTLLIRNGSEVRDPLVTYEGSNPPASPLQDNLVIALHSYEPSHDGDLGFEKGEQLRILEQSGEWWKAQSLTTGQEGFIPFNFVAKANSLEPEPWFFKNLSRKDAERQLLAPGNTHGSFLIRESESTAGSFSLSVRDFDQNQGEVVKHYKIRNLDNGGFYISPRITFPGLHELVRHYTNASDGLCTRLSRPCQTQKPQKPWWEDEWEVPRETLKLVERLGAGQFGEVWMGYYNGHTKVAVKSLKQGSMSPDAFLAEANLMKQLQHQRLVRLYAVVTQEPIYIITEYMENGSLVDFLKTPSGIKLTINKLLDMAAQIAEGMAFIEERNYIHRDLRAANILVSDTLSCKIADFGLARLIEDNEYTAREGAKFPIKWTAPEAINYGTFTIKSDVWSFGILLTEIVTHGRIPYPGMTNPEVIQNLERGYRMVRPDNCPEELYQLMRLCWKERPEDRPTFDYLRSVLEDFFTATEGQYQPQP

The first assay has as its target Tyrosine-protein kinase Lck (Homo sapiens) (UniProt P06239). The note with it: at 1 µM.
As to `CN([C@@H](Cc1ccc(OS(=O)(=O)c2cccc3cnccc23)cc1)C(=O)N1CCN(c2ccccc2)CC1)S(=O)(=O)c1cccc2cnccc12`, the residual activity was 113%.

As to `O=C1Cc2c([nH]c3ccc([N+](=O)[O-])cc23)-c2ccccc2N1`, the residual activity was determined as 76%.

As for `NC(=O)c1cccc(-c2cc(Nc3ccc(OC(F)(F)F)cc3)ncn2)c1`, the residual activity stood at 92%.

For a further assay the target is unchanged. The note with it: at 10 µM.
As for `Fc1ccc(-c2nc3n(c2-c2ccncc2)CCS3)cc1`, the residual activity came to 75%.

With `O=C1Cc2c([nH]c3ccc([N+](=O)[O-])cc23)-c2ccccc2N1`, the residual activity came out at 45%.

For `NC(=O)c1cccc(-c2cc(Nc3ccc(OC(F)(F)F)cc3)ncn2)c1`, the residual activity is 91%.

The target of the next assay is Tyrosine-protein kinase Lyn (Homo sapiens) (UniProt P07948). Particulars: at 1 µM.
Tyrosine-protein kinase Lyn (Homo sapiens), sequence (P07948 2-512 limits assumed): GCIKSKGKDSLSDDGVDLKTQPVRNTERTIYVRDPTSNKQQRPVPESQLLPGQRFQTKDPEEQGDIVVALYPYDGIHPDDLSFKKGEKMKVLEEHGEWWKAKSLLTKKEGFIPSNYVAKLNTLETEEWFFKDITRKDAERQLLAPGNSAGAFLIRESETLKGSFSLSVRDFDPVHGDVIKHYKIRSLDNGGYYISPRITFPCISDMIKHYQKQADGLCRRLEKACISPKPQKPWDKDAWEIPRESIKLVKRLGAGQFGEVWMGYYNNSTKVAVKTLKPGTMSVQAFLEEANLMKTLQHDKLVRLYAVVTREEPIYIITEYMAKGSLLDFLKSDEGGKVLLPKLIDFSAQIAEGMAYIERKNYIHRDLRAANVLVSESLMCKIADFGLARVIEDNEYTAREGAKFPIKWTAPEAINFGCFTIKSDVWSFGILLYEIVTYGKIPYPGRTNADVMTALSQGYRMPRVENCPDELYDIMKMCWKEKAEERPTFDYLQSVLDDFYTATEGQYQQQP
Take `CCOC(=O)c1c(C)[nH]c(/C=C2\C(=O)Nc3ccccc32)c1C`: the residual activity stood at 50%.

With `CN([C@@H](Cc1ccc(OS(=O)(=O)c2cccc3cnccc23)cc1)C(=O)N1CCN(c2ccccc2)CC1)S(=O)(=O)c1cccc2cnccc12`, the residual activity stood at 78%.

`CCOc1nc(NC(=O)Cc2cc(OC)ccc2OC)cc(N)c1C#N`: the residual activity came to 69%.

As for `O=C(Nc1ccc(Cl)cc1)c1ccccc1NCc1ccncc1`, the residual activity is 30%.

In the case of `CN(C)S(=O)(=O)c1ccc2c(c1)/C(=C/c1cc3c([nH]1)CCCC3)C(=O)N2`, the residual activity was 3%.

For the molecule `Fc1ccc(-c2nc3n(c2-c2ccncc2)CCS3)cc1`, the residual activity amounted to 98%.

In the case of `Nc1n[nH]c2nc3ccccc3nc12`, the residual activity came out at 75%.

On to `COc1cc2c(cc1OC)-c1n[nH]c(Nc3cccc(F)c3)c1C2`, for which the residual activity is 6%.

As for `Nc1nccc(-c2c(-c3ccc(F)cc3)ncn2C2CCNCC2)n1`, the residual activity was 50%.

With `Cn1sc(=O)n(Cc2ccccc2)c1=O`, the residual activity was determined as 82%.

With `Cc1cc(C)c(/C=C2\C(=O)Nc3ccccc32)[nH]1`, the residual activity was 46%.

As for `CC(C)(C)c1nc2c3ccc(F)cc3c3c(=O)[nH]ccc3c2[nH]1`, the residual activity was 65%.

On to `CCN1/C(=C/C(C)=O)Sc2ccc(OC)cc21`, for which the residual activity was found to be 49%.

As to `O=C1Cc2c([nH]c3ccc([N+](=O)[O-])cc23)-c2ccccc2N1`, the residual activity is 6%.

For `Oc1cccc(-c2nc(N3CCOCC3)c3oc4ncccc4c3n2)c1`, the residual activity is 99%.

Regarding `NC(=O)c1cccc(-c2cc(Nc3ccc(OC(F)(F)F)cc3)ncn2)c1`, the residual activity was 97%.

As to `N#Cc1c(NC(=O)c2cccc3ccccc23)sc2c1CCCC2`, the residual activity was 90%.

On to `Cn1c2ccccc2c2c3c(c4c5ccccc5n(CCC#N)c4c21)CNC3=O`, for which the residual activity is 21%.

Turning to `O=C1NC(=O)C(c2cn(CCCO)c3ncccc23)=C1c1cnccn1`, the residual activity is 78%.

Take `Nc1ncnc2c1cnn2-c1ccccc1`: the residual activity stood at 95%.

Turning to `NC(=O)Nc1sc(-c2ccc(F)cc2)cc1C(N)=O`, the residual activity came to 16%.

`O=c1c(-c2ccc(F)cc2)c(-c2ccncc2)[nH]n1-c1ccc(Cl)cc1`: the residual activity amounted to 75%.

On to `O=S(=O)(c1cccc2cnccc12)N1CCCNCC1`, for which the residual activity worked out at 83%.

Regarding `COc1ccc(Cl)cc1NC(=O)Nc1cc(C)nc2ccccc12`, the residual activity turned out to be 89%.

`O=C1Cc2c([nH]c3ccc(Br)cc23)-c2ccccc2N1`: the residual activity came to 10%.

For the molecule `NC(=O)c1ccc(-c2nc(-c3ccc4c(c3)OCCO4)c(-c3ccccn3)[nH]2)cc1`, the residual activity amounted to 83%.

For `CC(C)[C@H](CO)Nc1nc(Nc2cc(N)cc(Cl)c2)c2ncn(C(C)C)c2n1`, the residual activity turned out to be 9%.
